The entries come from a sample that favours hits as a whole.
Pf Dd2 growth: inhibitors of Plasmodium falciparum Dd2 growth | Potency, µM (series often up to 28.9 µM), inactives show top-dose activity, negative = inhibition, most hits filed as inhibitors | P. falciparum Dd2 growth, SYBR Green, 72 h | AID 1347417 | 4.3% of 120,000 active; active means well fitted inhibition curve with a large enough effect;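 further: plate controls were DMSO vehicle for no effect and reference drug for full effect; nearly all actives have a fitted effect of over 65% in size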
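Readout: SYBR Green fluorescence, 485 nm excitation, 535 nm emission, after ~16 h lysis at 37C. Before that, Dd2-infected red cells (2.5% hematocrit) grew 72 h with compound, 29 uM top final concentration.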
* hit, by the source's call; [ ] = dose if it differs, or a comment. Potency means the concentration at half of the fitted maximal effect.

How did COc1cc(-c2nc(SCC(=O)Nc3ccc(C)cc3)c(-c3ccc(F)cc3)[nH]2)cc(OC)c1OC do in these assays?
Pf Dd2 growth: inactive

Results for COc1ccc(C(C(=O)O)N2CCN(C(=O)c3ccco3)CC2)c(OC)n1 (stereo not drawn) ?
Pf Dd2 growth: -25%

How did CCN(CC)S(=O)(=O)c1ccc(NC(=O)c2c(C)oc3ncnc(N4CCCCC4)c23)cc1 do in these assays?
Pf Dd2 growth: 32%

Results for COc1cc(-c2oc3ccc(C)cc3c(=O)c2O)cc(OC)c1OC ?
Pf Dd2 growth: 13µM*

What do the screens show for `C=CCCC(CN1CCCC1)Oc1ccc(-c2ccccc2)nn1` (stereo not drawn)?
Pf Dd2 growth: 11µM*

How did O=S(=O)(c1cccnc1)N1CCc2onc(-c3cccc4ccccc34)c2C1 do in these assays?
Pf Dd2 growth: -17%

How did O=C(Nc1ccc(F)cc1F)C1CCCN1S(=O)(=O)c1cccc2nsnc12 (stereo not drawn) do in these assays?
Pf Dd2 growth: 12%

How did CCc1cccc(NC(=O)c2oc3ccc4c(c3c2C)C(=O)CC(C)(C)O4)c1 do in these assays?
Pf Dd2 growth: 10µM*

Results for O=C(NCC1CC1)c1ccc2c(c1)C1(CCN(CC3CC3)C1)CN2Cc1ccccc1 (stereo not drawn) ?
Pf Dd2 growth: -2%[44.1 µM]

Results for CCN1c2cc(C(=O)Nc3ccc(F)cc3F)ccc2C(=O)N2CCCCCC21 (stereo not drawn) ?
Pf Dd2 growth: inactive

Results for COc1ccc(CN2C=C(C(=O)OCc3noc(-c4ccc(C)c(C)c4)n3)C(C)=NS2(=O)=O)cc1 ?
Pf Dd2 growth: inactive

How did COc1ccc(CN2CC3(Cc4ccccc4C(=O)N3)C2)cc1 do in these assays?
Pf Dd2 growth: -39%

How did COc1cccc(CN2CCC3(CC2)CC(O)CCO3)c1OC (stereo not drawn) do in these assays?
Pf Dd2 growth: -13%

What do the screens show for `O=C(c1cc(CN2CCOCC2)on1)N1CCC(c2nc(C3CCOCC3)no2)C1` (stereo not drawn)?
Pf Dd2 growth: 20%

How did c1ccc(C(c2ccccc2)N2CCN(Cc3nc(-c4ccccn4)no3)CC2)cc1 do in these assays?
Pf Dd2 growth: -5%

How did Cc1nc2ccccc2n1CCc1nc2c3ccccc3nc(SCC(=O)Nc3ccc(Br)cc3F)n2n1 do in these assays?
Pf Dd2 growth: inactive

What do the screens show for `O=S(=O)(Cc1ccccc1)NC[C@H]1Cn2c(-c3ccc(Cl)cc3)cnc2CO1`?
Pf Dd2 growth: -7%[44.1 µM]

Results for COc1ccc(-c2nc(CSCC(=O)N3CCN(c4ccc(OC)cc4)CC3)c(C)o2)cc1 ?
Pf Dd2 growth: -11%

Results for C[C@@H](NC(=O)c1ccc(F)cc1)c1onc(-c2ccccc2)c1C(=O)O ?
Pf Dd2 growth: -8%[44.1 µM]

What do the screens show for `Cc1ccc(C(=O)Nc2ccc(-c3nnc4n3CCCC4)cc2)s1`?
Pf Dd2 growth: 5.6µM*

Results for Oc1ccc(Cl)cc1Nc1nc2ccccc2n2cnnc12 ?
Pf Dd2 growth: -3%

Results for CN1C(=O)CC(C(=O)O)C12CCN(C(=O)NCCc1ccccc1F)CC2 (stereo not drawn) ?
Pf Dd2 growth: -3%

How did O=C(NC1CCc2n[nH]c(=O)n2CC1)c1ccc(Br)o1 (stereo not drawn) do in these assays?
Pf Dd2 growth: 16%

Results for Cc1c(CC(=O)NC2CCOC2=O)c2c(n1Cc1ccccc1F)CCCC2=O (stereo not drawn) ?
Pf Dd2 growth: -7%

Results for CCc1ccccc1S(=O)(=O)N1CCC(n2cnnc2C(C)C)CC1 ?
Pf Dd2 growth: -7%

How did COc1cc(Cl)c(C)cc1NC(=O)Cn1cc(S(=O)(=O)N2CCN(c3ccccc3F)CC2)c2ccccc2c1=O do in these assays?
Pf Dd2 growth: 11µM*

How did Cc1cnc(C(=O)NC2C[C@H]3CC[C@@H](C2)N3C(=O)c2cccc(F)c2)cn1 (stereo partly drawn) do in these assays?
Pf Dd2 growth: -20%

Results for CCc1noc([C@@H]2CC(F)(F)CN2C(=O)c2ccnn2C)n1 ?
Pf Dd2 growth: 9%

What do the screens show for `COc1cccc([S+](=O)([O-])N2CCC3(CC2)CC(=O)Nc2ccccc2O3)c1`?
Pf Dd2 growth: -10%

What do the screens show for `COCCCNC(=O)N1CCCC(c2nc(-c3cnccn3)no2)CCNC(=O)CC1` (stereo not drawn)?
Pf Dd2 growth: inactive

How did CN(Cc1cccc(C(F)(F)F)c1)C(=O)c1ccc(F)cc1 do in these assays?
Pf Dd2 growth: 11µM*

How did COc1ccc(N2CC3CCC(C2)N3Cc2ccc(-c3ccccc3)cc2)cc1 do in these assays?
Pf Dd2 growth: 9%

How did COc1ccc(CN2C[C@@H](CO)[C@H](C3CCN(C(C)=O)CC3)C2)cc1OC do in these assays?
Pf Dd2 growth: 41%

How did Cc1cnc(C(=O)N[C@@H]2CN(Cc3ccccc3)C[C@H]2CO)cn1 do in these assays?
Pf Dd2 growth: -22%

Results for CCOCCN1C(=O)COC[C@@H]1[C@H](O)c1ccc(NC(=O)C2CCCCC2)cc1 ?
Pf Dd2 growth: -23%[44.1 µM]

Results for OCc1ccc(CN2Cc3[nH]cnc3C[C@H]2c2nc(-c3ccncc3)no2)o1 ?
Pf Dd2 growth: 14µM*

How did COc1cccc(C(=O)Nc2nc(-c3ccc(Br)cc3)ns2)c1 do in these assays?
Pf Dd2 growth: 11%

What do the screens show for `Cc1ccc(C(=O)N2CCC(n3c(=O)[nH]c4ccccc43)CC2)cc1`?
Pf Dd2 growth: 1%[44.1 µM]

What do the screens show for `COc1ccc(OC)c(NC(=O)c2noc3c2CCCC3)c1`?
Pf Dd2 growth: -14%

Results for O=C(CCCn1c(=O)[nH]c2ccccc2c1=O)N1CCN(c2ccccc2)CC1 ?
Pf Dd2 growth: 10µM*

How did CC1CCN(S(=O)(=O)c2cn(CC(=O)Nc3ccc(F)cc3)c(=O)c3ccccc23)CC1 do in these assays?
Pf Dd2 growth: inactive

Results for COc1ccc(C(=O)c2cn(Cc3ccccc3OC)c3cc4c(cc3c2=O)OCO4)cc1 ?
Pf Dd2 growth: -3%

Results for c1ccc(-c2ccc(CN3CCOC[C@H](Oc4cnccn4)C3)cc2)cc1 ?
Pf Dd2 growth: 5.6µM*

Results for O=C(NC1CCN(Cc2ccccc2)CC1)c1ccc(Cn2c(=O)c3ccccc3n(Cc3ccccc3)c2=O)cc1 ?
Pf Dd2 growth: -15%

What do the screens show for `O=C(c1ccccc1F)N1CCc2nc(C3CC3)nc(-c3ccc(Cl)cc3)c2C1`?
Pf Dd2 growth: -29%

How did CC(C)COc1cc(=O)n2c(c1C(=O)NCc1ccccc1F)CCCCC2 do in these assays?
Pf Dd2 growth: 6%

How did CC1(COc2ccc(-c3nc(COc4ccccc4)no3)cn2)CCCNC1 (stereo not drawn) do in these assays?
Pf Dd2 growth: inactive

Results for COc1ccc(C(=O)N2CCC(Cc3nc(-c4ccc(F)cc4)no3)CC2)c(OC)n1 ?
Pf Dd2 growth: -23%

Results for COc1ccc(C(=O)N2CCCCC2c2nc(CCOc3cccc(C)c3)no2)cn1 (stereo not drawn) ?
Pf Dd2 growth: inactive

What do the screens show for `COc1ccccc1Nc1c2c(nc3ccc(NC(=O)c4ccccc4F)cc13)CCCC2`?
Pf Dd2 growth: 3.5µM*

What do the screens show for `CCOC(=O)C1CCN(C(=O)c2cc3c(n2C)CCN(Cc2ccccc2)C3)CC1`?
Pf Dd2 growth: 1.6µM*

How did O=C(C1CCN(c2nc(-c3ccccc3)nc3c2CCC3)CC1)N1CCCNCC1 do in these assays?
Pf Dd2 growth: 8.9µM*

High-throughput results as filed in PubChem.
